Screens: PubChem, National Center for Advancing Translational Sciences (NCATS)
Hits are enriched below; roughly 1.9% of the tested compounds scored in any of these assays.
Abeta rescue: A-beta toxicity reversal in yeast; Potency, µM (titrated, usually from 46.1 µM), most hits filed as activators; AID 1347071; 0.063% of 410,000 active; yeast expressing A-beta42, growth rescue, OD600, 48 h; response scale: 0% DMSO, 100% iron-clioquinol control; further: potency means the concentration at half of the fitted maximal effect; nearly all actives have a fitted effect of over 55% in size
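Yeast A-beta toxicity model in growth medium with pinned compounds, 48 h at 30 C; growth read as absorbance at 600 nm. Normalized to FeCl3/clioquinol equimolar mix (positive) and DMSO (negative).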
TDP-43 yeast inh: TDP-43 toxicity inhibition in yeast. TDP-43 expressing yeast growth rescue, BacTiter-Glo, 24 h. Potency, µM (doses to about 46.1 µM), inactives show at the top dose growth rescue (activation), hits mostly activators. 1.8% of 410,000 active; further: potency means the concentration at half of the fitted maximal effect; % of control where 0% means no effect; nearly all actives have a fitted effect of over 50% in size
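Galactose-induced TDP-43 yeast, OD600=0.02, compound pinned; 24 hr, 30 deg C; BacTiter-Glo luminescence for growth. Inhibitors of TDP-43 toxicity read as activators.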
PTHR1 ag: PTHR1 (human) receptor agonism. Q03431. HEK293 GP2 PTHR1 cells, GloSensor cAMP luminescence, 1 h. Potency, µM (top dose mostly 115 µM), without a hit: at the top dose activation, usual class: activators. 0.075% of 410,000 active. AID 743266; further: potency means the concentration at half of the fitted maximal effect; nearly all actives have a fitted effect of over 55% in size
Target sequence (Q03431 whole entry, looked up): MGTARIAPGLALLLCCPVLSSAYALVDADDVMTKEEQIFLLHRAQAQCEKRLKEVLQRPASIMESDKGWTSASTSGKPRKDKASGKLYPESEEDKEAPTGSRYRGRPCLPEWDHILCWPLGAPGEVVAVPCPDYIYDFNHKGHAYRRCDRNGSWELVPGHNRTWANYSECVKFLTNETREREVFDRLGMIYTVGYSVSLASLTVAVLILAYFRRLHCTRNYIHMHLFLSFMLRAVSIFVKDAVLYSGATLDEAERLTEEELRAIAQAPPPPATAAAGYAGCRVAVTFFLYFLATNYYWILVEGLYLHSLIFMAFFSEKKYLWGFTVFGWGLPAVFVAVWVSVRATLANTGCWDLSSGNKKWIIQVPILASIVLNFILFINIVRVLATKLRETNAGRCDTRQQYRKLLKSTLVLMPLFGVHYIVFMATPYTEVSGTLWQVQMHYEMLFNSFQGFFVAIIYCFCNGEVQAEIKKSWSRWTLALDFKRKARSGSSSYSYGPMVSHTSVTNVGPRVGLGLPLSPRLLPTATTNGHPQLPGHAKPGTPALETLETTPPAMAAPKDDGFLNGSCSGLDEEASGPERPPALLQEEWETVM
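HEK-293-derived GP2 cells expressing PTHR1 and a GloSensor cAMP reporter, 3,000/well, plated overnight, given luciferin plus IBMX (each 0.5 mM as added) for 1 h at 37 °C, then compound for 1 h at 37 °C. Luminescence was read after 15 min at room temperature.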
FUS yeast rescue: suppressors of FUS proteinopathy in yeast. S. cerevisiae FUS-expressing, growth rescue, OD600, 24 h. Potency, µM (top dose mostly 76.6 µM), usual class: activators. 0.24% of 390,000 active;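 further: potency means the concentration at half of the fitted maximal effect; plate controls were DMSO vehicle for no effect and reference control for full effect; nearly all actives have a fitted effect of over 55% in size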
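Yeast expressing FUS under galactose induction, OD 0.005 in 2% galactose medium; compounds in a dilution series, 24 h at 30C. Growth rescue by absorbance at 600 nm; CP55940 positive control, DMSO negative.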
LDHA inh: blocks human lactate dehydrogenase A. 0.15% of 480,000 active. P00338. activity change, % (values are at about 110 or 230 µM). purified LDHA, NADH/diaphorase-resazurin fluorescence; active compounds read low. AID 1347041; in the data active means activity change below about -30%; inconclusive means mostly about -25% to -30%;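 further: plate controls were DMSO wells for no effect and wells without enzyme for full effect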
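Remaining NADH was detected by diaphorase (0.133 mg/mL) converting 37 µM resazurin to fluorescent resorufin, read at 0 and 20 minutes. The preceding 5-minute room-temperature reaction used 2 nM LDHA, 0.2 mM sodium pyruvate and 0.06 mM NADH at pH 7.4.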
aSyn rescue: rescues yeast growth from alpha-synuclein toxicity | Yeast expressing alpha-synuclein, growth rescue, BacTiter-Glo, 24 h | Potency, µM (series often up to 46.1 µM), inactives show at the highest dose growth rescue (activation), most hits filed as activators | 0.14% of 370,000 active; further: potency means the concentration at half of the fitted maximal effect; % of control where 0% means no effect; nearly all actives have a fitted effect of over 65% in size
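Rescue of yeast growth: cells expressing toxic alpha-synuclein, induced in galactose at OD600 0.02, incubated with compound 24 h at 30 C. ATP luminescence quantified growth; inhibitors of toxicity appear as activators.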
An asterisk follows results filed as active; i = inactive; ? = inconclusive; . = no result shown; ! = repeats disagree; [ ] = dose if it differs, or a comment. Unless noted, the call rests on the fitted dose curve; in most records, active means well fitted curve in the direction sought with a large enough effect; inconclusive means small, poorly fitted or top-dose-only effect, or another doubt; inactive means no such curve, though single readings can be large; an effect the other way counts as inactive or inconclusive.

SMILES	Abeta rescue	TDP-43 yeast inh	PTHR1 ag	FUS yeast rescue	LDHA inh	aSyn rescue
O=C(NC1CCCC1)c1cc(-c2ccco2)nc2ccccc12	.	.	.	.	-1	.
O=C(c1cnccn1)N1CCc2c([nH]c3ccccc23)C1c1cccc(Cl)c1 (stereo not given)	i	18µM*	-2%	?	0	?
CCN(CC)C(=S)SCC(=O)Nc1ccc(F)cc1	i	14µM*	-1%	i	4	8%
Cc1cnc(C=O)c2cccc([N+](=O)[O-])c12	i	20µM*	-35%	i	0	14%
CCCOC(=O)COc1ccc2c(=O)c(Oc3ccccc3Br)coc2c1	.	.	.	.	-10	.
Cc1ccc(/C=C/c2ccc3cccc(O)c3n2)cc1C	.	.	.	.	5	.
C=CCn1c(O)c(N=NC(=S)Nc2cccc(C)c2)c2ccccc21	?	11µM*	i	.	-3	?
Oc1c(Cl)cc(CN2CCOCC2)c2cccnc12	i	?	-1%	i	9	?
Cc1ccccc1N1C(=O)CC(N2CCC(C(N)=O)CC2)C1=O (stereo not given)	i	16µM*	-11%[57.5 µM]	i	-1	-89%
CC(C(=O)N1CCc2ccccc21)N1CCN(c2ccccn2)CC1 (stereo not given)	i	-6%	i	.	-3	-17%
CCCc1cc(=O)oc2c(C)c(OC(C)C(=O)NCCCn3ccnc3)ccc12 (stereo not given)	.	.	.	.	-33*	.
CCOc1cccc(NC(=O)C2CC(=O)N(C)C(=Nc3cccc(OC)c3)S2)c1 (stereo not given)	i	35µM*	-13%	?	2	.
CCOC(=O)c1cc(-c2ccccc2)n(CCC(=O)NCCc2cccc(C)c2)c1C	i	?	i	?	-2	.
CC(=O)Nc1ccc(NC(=O)c2c[nH]c3ccccc23)cc1	.	.	.	.	1	.
COc1ccc([N+](=O)[O-])cc1NCc1cccc([N+](=O)[O-])c1	i	11µM*	i	i	-4	-2%
CSCCC(NC(=O)c1ccc2ccccc2n1)C(=O)NC(C)C (stereo not given)	.	.	.	.	-5	.
Cc1occc1C(=O)N1CCN(c2ccc(Cl)cc2)CC1	i	10µM*	-37%	i	-1	7%
CCOc1cc(N(CC)CC)ccc1/C=C(/C#N)c1nc2ccccc2[nH]1	i	7.1µM*	-4%[57.5 µM]	?	5	-22%
Cc1cc(C)nc(N(C#N)Cc2ccc(Br)cc2)n1	i	14µM*	-10%[57.5 µM]	i	6	0%
COc1ccc2c(CN(C)CCOc3cccc(Cl)c3)cc(=O)oc2c1	.	.	.	.	-3	.
CCc1cc(C#N)c(N)s1	.	.	.	.	8	.
O=C(NC(=S)NC1CCCc2ccccc21)c1ccc(F)cc1 (stereo not given)	?	?	-2%	i	1	-21%
CC1(C(=O)Nc2ccc(F)cc2F)CCN1C(=O)Cc1ccc(Cl)cc1Cl (stereo not given)	i	16µM*	i	i	1	14%
Cc1ccc(C(=O)Oc2cccc(NC(=O)c3ccccc3)c2)cc1C	?	12%	i	.	2	0%
Cc1ccc([N+](=O)[O-])cc1S(=O)(=O)N1CCC(C)CC1	i	16µM*	i	i	-6	13%
SMILES	Abeta rescue	TDP-43 yeast inh	PTHR1 ag	FUS yeast rescue	LDHA inh	aSyn rescue
COc1ccc(Cc2c(-c3cccc(Br)c3)nc3ccc(Cl)cn23)c(C)c1	i	?	-15%	i	-1	-22%
Cc1ccc(CSc2ncnc3c2cnn3Cc2ccccc2)cc1	i	-7%	i	i	-14	-2%
CC(C)CN(C(=O)c1ccc(=O)n(C)n1)c1nc2ccccc2s1	i	16µM*	?	i	4	0%
S=C(NCc1ccccc1)C(=S)NCc1ccccc1	8.9µM*	19%	i	i	-5	-31%
COC(=O)c1cnn(-c2nc(OC)cc(OC)n2)c1C	i	5%	-20%	.	-1	8%
S=C1SCN(Cc2cccnc2)CN1Cc1ccccc1	i	25µM*	-1%	i	-6	-10%
N#Cc1ccccc1COC(=O)c1c(F)cccc1Cl	.	.	.	.	3	.
c1ccc(-c2onc3cc4c(cc23)OCCO4)cc1	i	35µM*	i	i	12	-1%
O=C(NCCc1cccs1)C1CCN(c2ccc(C(F)(F)F)cn2)CC1	.	.	.	.	-31*	.
CC[n+]1c(/C=C/C=C/N(C(C)=O)c2ccccc2)sc2ccccc21	i	-22%	-13%[57.5 µM]	18µM*	-3	-5%
COc1ccc(N2CC(C(=O)NCCNC(=O)c3c[nH]c4ccccc34)CC2=O)cc1 (stereo not given)	.	.	.	.	0	.
Brc1ccc(C2=NOC(c3cccs3)C2)cc1 (stereo not given)	.	.	.	.	-16	.
CNC(=O)NC(=O)COC(=O)c1cc(-c2ccco2)nc2ccccc12	.	.	.	.	-1	.
Cc1ccc2c(c1)c1c(n2CC(O)Cn2c(C)nc3ccccc32)C(=O)CCC1 (stereo not given)	i	16%	-16%	i	2	-1%
O=C(Nc1ccc(-c2nc3ccccc3o2)cc1)c1cccc([N+](=O)[O-])c1	.	.	.	.	2	.
COC(=O)c1cn(CCOc2ccccc2F)c2ccccc12	?	11µM*	-7%[57.5 µM]	i	0	9%
COc1ccc(S(=O)(=O)N(C)C[C@H]2Oc3ccc(NS(=O)(=O)c4ccccc4)cc3C(=O)N([C@H](C)CO)C[C@@H]2C)cc1	i	4%	-30%	18µM*	-6	0%
Cc1ccc2c(c1)[C@H]1[C@H](CO2)[C@H](c2ccccc2)[C@]2(C)C(=O)N(Cc3ccc(F)cc3)CC(=O)N12	16µM*	21%	-14%	i	1	0%
COCCN1C(=O)c2ccccc2C(C(=O)Nc2ccc(F)cc2)C12CCCC2 (stereo not given)	.	.	.	.	-4	.
CC(C)(C)c1ccc(C(=O)NNC(=S)NC(=O)c2cccnc2)cc1	i	?	-3%	?	-3	11µM*
Fc1cccc(CSc2ccc3nnc(-c4cccnc4)n3n2)c1	?	16µM*	i	i	-4	9%
CCCCCCC(=O)N(O)C1CC(=O)N(c2ccc(Br)cc2)C1=O (stereo not given)	i	-30%	i	i	0	-60%
CCOc1ccccc1NC(=O)Nc1ccc2nc(N3CCN(C)CC3)cc(C)c2c1	i	2%	i	i	3	.
CCOC(=O)N1CCN(C(=O)C[C@H]2C[C@@]3(C(=O)OC)C(=C[C@H](COCc4ccccc4)O[C@@H]3C)N(Cc3cccc4ccccc34)C2=O)CC1	.	.	.	22µM*	.	.
Nc1ccc(N2CCN(c3ccc(Cl)c(Cl)c3)CC2)cc1	i	8.9µM*	-86%	.	1	12%
CC(=O)c1ccc(NC(=O)Cn2nc(-n3nc(C)cc3C)ccc2=O)cc1	.	.	.	.	1	.
